From PubChem
Only some compounds are listed: those with a hit (about 8.1% of all), similar ones and a draw of the others.
MCF10A rerep: induces DNA re-replication in MCF 10a normal breast cells. MCF 10A DNA re-replication, Hoechst nuclear intensity, 48 h. Potency, µM (top dose mostly 46.1 µM), for inactives: at the highest dose activity, positive = re-replication, hits mostly activators. 350,000 compounds, 2.9% hits; also: % of control where 0% means no effect; nearly all actives have a fitted effect of over 50% in size
KB-V1 cytotox: kills drug-selected multidrug resistant KB-V1 cells | KB-V1 MDR cells viability, CellTiter-Glo, 72 h | Potency, µM (top dose mostly 46.1 µM), usual class: cytotoxic | 400,000 compounds, 3.4% hits | AID 1347076; also: % is scaled to controls: 0 for no effect and ±100 for the full control effect; nearly all actives have a fitted effect of over 60% in size
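KB-V1 MDR subline cells in DMEM (phenol-red free, 10% FBS) exposed to compounds in qHTS concentration series for 72 h at 37 degrees C. Viability read by CellTiter-Glo luminescence; concentration-effect curves fitted after normalization and correction.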
ELG1 DNA repair: ELG1-dependent DNA repair inhibition; AID 504467; HEK293T ELG1-luciferase reporter, luminescence, 16 h; DNA damage induced by 5-fluorouridine; Potency, µM (doses to about 46.1 µM), without a hit: at the highest dose activity change, negative = inhibition, most hits filed as inhibitors; 330,000 compounds, 2.3% hits; also: % is scaled to controls: 0 for no effect and ±100 for the full control effect; nearly all actives have a fitted effect of over 55% in size
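Cells (2,000 per well) received 5-fluorouridine plus test compound or DMSO and were incubated 16 hr at 37 °C, 5% CO2. Luciferase activity was read by luminescence 30 min after ONE-Glo addition; signal suppression marked inhibition of damage-induced ELG1 function.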
KB-3-1 cytotox: kills parental KB-3-1 adenocarcinoma cells. Potency, µM (titrated, usually from 46.1 µM), actives largely listed as cytotoxic. AID 1347075. KB-3-1 viability, CellTiter-Glo ATP luminescence, 72 h. 400,000 compounds, 1.4% hits; also: % is scaled to controls: 0 for no effect and ±100 for the full control effect; nearly all actives have a fitted effect of over 60% in size
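72 h, 37 °C compound treatment of KB-3-1 parental cells; CellTiter-Glo added, 10 min, luminescence read. Data corrected against DMSO-only plates and normalized before curve fitting.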
SW480 rerep: inducers of DNA re-replication in SW480 colon cancer cells. Potency, µM (doses to about 46.1 µM), inactives show top-dose re-replication activation, most hits filed as activators. SW480 DNA re-replication, Hoechst DNA content imaging, 48 h. 340,000 compounds, 1.8% hits; also: % of control where 0% means no effect; nearly all actives have a fitted effect of over 55% in size
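250 cells/well; 23 nL cpd via pin tool; 48 hr, 37 C, 5% CO2; Hoechst 40 min; imager read of total nuclear intensity, ex 405/em 500-530 nm.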
Active calls of the source: *; i = inactive; ? = inconclusive; · = not tested or not shown; ! = not confirmed by another sample; [ ] = another dose, or the depositor's remark. Calls follow the shape of the dose curve; as a rule, active = well fitted curve in the direction sought with a large enough effect; inconclusive = small, poorly fitted or top-dose-only effect, or another doubt; inactive = no such curve, though single readings can be large; an effect the other way counts as inactive or inconclusive. Potency is read from the fitted curve at half-maximal effect.

SMILES	MCF10A rerep	KB-V1 cytotox	ELG1 DNA repair	KB-3-1 cytotox	SW480 rerep
Cc1cccc2nc(CSc3nc4ccc([N+](=O)[O-])cc4[nH]3)c(Br)n12	1%	12µM*	?	?	17%
O=C(N/N=C/c1ccc(Br)s1)c1ccco1	-3%	i	?	i	-7%
N=c1c(C(=O)NC2CCCC2)cc2c(=O)n3ccccc3nc2n1CCCN1CCOCC1	?	i	4%	i	?
COc1ccc(C(=O)N/N=C/c2ccc3cccc(OCc4ccccc4)c3n2)cc1	21%	i	15µM*	?	1%
CCSc1nc(=O)c2c(n1C)NC(=O)CC2c1ccc(O)cc1OC (stereo not drawn)	·	i	·	i	·
CC(C)CN(CC(C)C)C1=N/C(=C\c2ccco2)C(=O)N1c1ccccc1	15µM*	i	?	i	?
O=C(CC12CC3CC(C1)CC(CC(=O)N1CCCC1)(C3)C2)N1CCCC1	3%	15µM*	-31%	i	-2%
O=C(CN1CCOCC1)Nc1c2c(nc3ccccc13)N(Cc1ccccc1)CC2	-3%	i	-5%	i	-3%
COc1cc(C(=O)Nc2ccc(C)cc2)c2ccccc2n1	5.8µM*	?	22%	0.82µM*	21µM*
O=C(Nc1nnc(-c2ccccc2Cl)o1)c1ccco1	99%	16µM*	?	i	12µM*
Cc1noc(C)c1COC(=O)c1csc2c1CCC(C)C2 (stereo not drawn)	?	21µM*	?	i	-6%
COC(=O)c1sccc1NC(=O)CC1C(=O)NCCN1C(=O)Nc1cc(Cl)ccc1OC (stereo not drawn)	4%	i	-11%	i	4%
O=C(O)C[C@H]1c2cc(C(F)(F)F)ccc2S(=O)(=O)N1C1CCCC1	5%	i	·	i	-4%[9.22 µM]
CC1([N+](=O)[O-])COC2(CCCCC2)OC1	-1%	i	·	i	1%
Cn1cnc(S(=O)(=O)Nc2ccccc2C(=O)NCC2CC2)c1	-11%	i	-1%	i	2%
CC(C)Cn1nc(C(=O)NCc2ccccc2CN2CCCC2)c2ccccc2c1=O	1%	5.8µM*	-17%	i	0%
COc1ccc(CC(=O)NCc2ccc3c(c2)CCN3C(=O)c2ccc(Cl)cc2)cc1	·	i	·	i	·
Cc1cc(C(=O)COC(=O)C2=NNC(=O)CC2)c(C)n1CCc1ccccc1	1%	i	1%	i	-6%
CCOc1ccc(NC(=O)NCCCn2c(C)nc3cc(C)c(C)cc32)cc1	4%	23µM*	?	i	7%
Cc1ccc(S(=O)(=O)Nc2ccc3cn[nH]c3c2)c(C)c1	16%	i	0%	i	16µM*
O=C(Nc1ccc(Br)cc1)c1cc(-c2ccncc2)nc2ccccc12	?	i	?	?	16µM*
O=S1(=O)N=C(Oc2ccc(-c3ccccc3)cc2)c2ccccc21	·	i	·	i	·
Cc1cc(C)n2nc(SCc3nnc(SCc4ccccc4C)s3)nc2n1	-7%	21µM*	?	i	-20%
Cc1cc(C(=O)Nc2ccccc2C(F)(F)F)no1	8%	?	-18%	i	0%
COc1ccc([C@H]2CC(=O)C=C(c3cc(OC)ccc3OC)C2)cc1	?	23µM*	?	16µM*	?
SMILES	MCF10A rerep	KB-V1 cytotox	ELG1 DNA repair	KB-3-1 cytotox	SW480 rerep
CC(C)(C)OC(=O)NCC12C=CC(O1)C1C(=O)N(Cc3ccccc3)C(=O)C12 (stereo not drawn)	7%	?	23µM*	i	-1%
COc1ccc(OC)c(C(=O)NC(CC(N)=O)c2ccc(NCc3ccc(F)c(F)c3)c([N+](=O)[O-])c2)c1 (stereo not drawn)	-5%	i	-10%	i	-17%
COC(=O)c1scc(-c2ccc(C)cc2)c1S(=O)(=O)N1CCN(c2ccc(C(C)=O)cc2)CC1	·	i	·	i	·
COc1ccc(C(CNC(=O)c2cccc(S(=O)(=O)Nc3cccc(C)c3)c2)N2CCOCC2)cc1 (stereo not drawn)	14%	21µM*	-1%	i	-3%
COc1cc(/C=C(/C(=O)c2cccs2)c2nc3ccccc3[nH]2)cc(OC)c1O	16µM*	21µM*	?	3.7µM*	23µM*
Cc1cc(C)cc(NC(=S)Nc2ccc(Cl)c(Cl)c2)c1	?	?	?	i	?
Cc1ccc2nc(C3CCCCC3)c(Cc3ccccc3C(F)(F)F)n2c1	·	i	·	i	·
CSc1oc(-c2cccs2)nc1S(=O)(=O)c1ccccc1	-1%	i	9%	i	0%
CC(=O)c1ccc(-c2ccc(-c3cc(=O)oc4c(C(C)C)ccc(C)c34)cc2)cc1	?	i	?	i	-10%
CCSc1cc(C)nc2c(-c3ccccc3)cnn12	16%	?	?	?	27%
COc1ccc2nc(SCC(=O)NC3CCCCC3)[nH]c2c1	-16%	i	9%	i	-5%
CCCCN(C)c1c(C)nc2ccc(C(=O)NCc3cccs3)cn12	·	?	·	i	·
COC(=O)[C@]12CCCCC=C1N(Cc1cccc3ccccc13)C(=O)[C@H](CC(=O)NCCC(C)C)C2	·	18µM*	·	?	·
COc1cccc(Cn2c(=O)c3ccccc3n3nc(C)cc23)c1	?	21µM*	-19%	?	-4%
COc1cc(/C=N/Nc2ccc(C(F)(F)F)cn2)ccc1O	3%	i	?	i	19%
CCOC(=O)CCCc1ccc(/C(C)=N/NC(N)=S)cc1	20%	8.2µM*	9.2µM*	?	-1%
O=C(NC(=S)N1CCN(Cc2ccc3c(c2)OCO3)CC1)c1cccc(Br)c1	11%	7.3µM*	-22%	?	0%
C=CCn1c(SCC(=O)NC2CCCCC2)nnc1C1CCCCC1	6%	i	19%	i	1%
N=c1c2c(-c3ccccc3)c(-c3ccccc3)n(Cc3ccco3)c2ncn1CCCO	?	?	6%	i	?
O=C(COc1ccc2c(c1)oc(=O)c1ccccc12)N[C@@H](Cc1c[nH]c2ccccc12)C(=O)O	?	i	-10%	i	-63%
CCn1nc(C)cc1C(=O)Sc1cccc(Cl)c1	23µM*	i	11%	i	0%
COc1ccccc1NC(=O)CN1CCN(CC(=O)Nc2ccccc2Cl)CC1	2%	i	0%	i	-2%
O=C(CN1CCCCC1)N/N=C/c1cccc(C(F)(F)F)c1	-2%	i	·	i	-10%
COC(=O)CCCCCNC(=S)Nc1ccc2[nH]c(=O)[nH]c2c1	-11%	i	-3%	i	-5%
COc1ccc(CNC(=S)Nc2ccc3nc(N4CCN(C)CC4)cc(C)c3c2)cc1	?	i	1%	i	9%
CCCCNc1cc(=O)oc2ccccc12	0%	i	-12%	i	2%
